Source: PubChem (National Center for Advancing Translational Sciences (NCATS))
MCF10A rerep: induces DNA re-replication in MCF 10a normal breast cells | MCF 10A DNA re-replication, Hoechst nuclear intensity, 48 h | Potency, µM (doses to about 46.1 µM), for the others: top-dose activity, positive = re-replication, hits mostly activators | 350,000 compounds, 2.9% hits | AID 624296; further: potency means the concentration at half of the fitted maximal effect; % of control where 0% means no effect; nearly all actives have a fitted effect of over 50% in size
BCR signal inh: inhibitors of chronic active B-cell receptor signaling. ABC-DLBCL IkBa-CBG/CBR reporter, luminescence ratio, 4 h. Potency, µM (titrated, usually from 46.1 µM), for inactives: at the top dose activity change, negative = inhibition, hits mostly inhibitors. 340,000 compounds, 0.05% hits; active means well fitted inhibition curve with a large enough effect in the signal ratio, with a control signal flat, not every such curve was filed as active; inconclusive means small, poorly fitted or top-dose-only effect, or effect the other way, or a change in a side signal; the % refers to the signal ratio;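 further: potency means the concentration at half of the fitted maximal effect; plate controls were basal doxycycline-induced cells for no effect and cells given 10 µM MG132 for full effect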
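Cell line TMD8 (human ABC DLBCL), stably expressing tet-inducible CBG68-IkBa fusion and CBR; IMDM/0.5% FBS; cpd up to 46 uM; dox induction, 4 h, 37C/5% CO2; dual luminescence; green/red ratio; MG132 control.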
IL1B secr inh: inflammasome signaling inhibition, IL-1 beta readout | THP-1 LPS/ATP IL-1B secretion, AlphaLISA, 16 h; hits give low values | activity change, % at 57.5 µM | 360,000 compounds, 4.7% hits; in the data active means activity change below about -50%; inconclusive means mostly about -30% to -49%; further: on the % scale 0 is the no-effect control and ±100 the full control effect
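Secreted IL-1B measured by AlphaLISA bead assay after 16 h compound exposure of THP-1 cells; compounds (final up to 57.5 uM) added 1 h before LPS (250 ng/mL) and ATP (1.25 mM) stimulation; lower signal means less secretion.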
TDP1 cell noCPT: qHTS for Inhibitors of human tyrosyl-DNA phosphodiesterase 1 (TDP1): qHTS in cells in absence of CPT. DT40 Tdp1-/- hTDP1 cells, no CPT, ATP luminescence, 48 h. Potency, µM (top dose mostly 46.2 µM), inactives show at the top dose activity change, negative = growth inhibition, actives largely listed as inhibitors. 420,000 compounds, 15% hits; further: potency means the concentration at half of the fitted maximal effect; on the % scale 0 is the no-effect control and ±100 the full control effect; nearly all actives have a fitted effect of over 55% in size
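Cells were dispensed at 400 per well, compounds added by pin tool, plates incubated ≥48 hr at 37 °C, then CellTiter-Glo added for 30 min at room temperature before luminescence reading. Line: DT40 Tdp1-/- complemented with hTDP1; camptothecin omitted.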
SW480 rereplic: induces DNA re-replication in SW480 colon adenocarcinoma cells; SW480 DNA re-replication, Hoechst DNA content imaging, 48 h; Potency, µM (series often up to 46.1 µM), without a hit: at the highest dose re-replication activation, most hits filed as activators; AID 624297; 340,000 compounds, 1.8% hits; further: potency means the concentration at half of the fitted maximal effect; % of control where 0% means no effect; nearly all actives have a fitted effect of over 55% in size
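Treated cells incubate 48 hr (37 C, 5% CO2), are stained 40 min with Hoechst, and nuclear fluorescence is enumerated; a rise in nuclei with high DNA signal marks re-replication.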
DT40 TDP1 CPT: DT40-hTDP1 cell growth loss with CPT; chicken DT40 Tdp1-/-;hTDP1 cells + 20 nM CPT, ATP luminescence, 48 h; Potency, µM (titrated, usually from 46.2 µM), without a hit: at the top dose activity change, negative = growth inhibition, most hits filed as inhibitors; 420,000 compounds, 12% hits; AID 686979; further: potency means the concentration at half of the fitted maximal effect; on the % scale 0 is the no-effect control and ±100 the full control effect; nearly all actives have a fitted effect of over 55% in size
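Chicken DT40 Tdp1-/- cells complemented with human TDP1, 400 cells/well, exposed to compounds plus 20 nM camptothecin for at least 48 h at 37 C; viability read as ATP content by CellTiter-Glo luminescence.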
* hit, by the source's call; i = inactive; ? = inconclusive; . = not tested or not shown; [ ] = another dose, or the depositor's remark. In the library only some 19% were active in any assay of this set; here they are far more common. Unless noted, the call rests on the fitted dose curve; in most records, active means well fitted curve in the direction sought with a large enough effect; inconclusive means small, poorly fitted or top-dose-only effect, or another doubt; inactive means no such curve, though single readings can be large; an effect the other way counts as inactive or inconclusive.

SMILES	MCF10A rerep	BCR signal inh	IL1B secr inh	TDP1 cell noCPT	SW480 rereplic	DT40 TDP1 CPT
NC(=O)CC(NC(=O)Cc1ccc(Br)cc1)c1ccc(N2CCC(Cc3ccccc3)CC2)c([N+](=O)[O-])c1 (centres undefined)	?	6%	0	23µM*	?	?
Cc1cc(NC(=O)c2cc(-c3cccs3)nc3ccccc23)no1	?	?	9	26µM*	134%	21µM*
CC[C@H](CO)Oc1cc(NCc2cccc(N)c2)c2ncn(C(C)C)c2c1	.	.	161	?	.	26µM*
c1ccc(OCCn2c(-c3ccco3)nc3ccccc32)cc1	-1%	?	-4	?	10%	?
COc1ccccc1NC(=O)N(Cc1ccco1)Cc1cc2cccc(C)c2[nH]c1=O	?	?	-12	29µM*	13%	16µM*
O=C(N/N=C/C(Br)=C/c1ccccc1)c1cccs1	?	?	?	18µM*	?	16µM*
O=c1[nH]c(NCCO)nc2c1C1(CCCC1)Cc1ccccc1-2	?	?	-12	-9%	-1%	?
Clc1ccc(C2CC(c3ccccc3)Nc3ncnn32)cc1 (centres undefined)	0%	-8%	-22	-16%	-6%	?
COc1cc(/C=C2\COC/C(=C\c3ccc(O)c(OC)c3)C2=O)ccc1O	5.8µM*	?	-100*	3.3µM*	7.3µM*	3.3µM*
Cc1ccc(C(=O)NNC(=S)NC(=O)c2ccc(Cl)cc2)cc1	?	-6%	70	?	?	16µM*
O=[N+]([O-])c1cccc(C=Nc2cccc3ccccc23)c1O	4%	-4%	10	-21%	?	-6%
O=C(N/N=C/c1ccco1)c1cccc(N2Cc3ccccc3C2)c1	-4%	?	2	-29%	-11%	-1%
O=C(N/N=C/C(Br)=C/c1ccccc1)c1ccccc1F	?	?	-65*	23µM*	?	12µM*
COCCn1c(SCC(=O)c2ccc(C)cc2C)nc2cc(C(=O)NC3CCCC3)ccc2c1=O	.	.	.	-18%	.	4%
OC[C@@H]1CN(Cc2ccc3c(c2)OCO3)C[C@H](n2cnc3c(NCc4ccc(F)cc4)ncnc32)O1	.	.	-2	?	.	?
COCCCn1c(SCC(=O)OC2CCCCC2)nnc1-c1ccco1	6%	?	-3	-17%	-1%	-11%
CC(C)CCNC(=O)Nc1cc(C(=O)NCc2cccc(F)c2)ccc1N1CCCC1	.	.	.	?	.	-24%
O=C(N/N=C/c1c(Cl)cccc1Cl)c1cccc(F)c1	-9%	7%	3	0%	4%	1%
CON(C)C(=O)CC1(CN(Cc2ccccc2)C(=O)OC(C)(C)C)CCCCC1	23%	3%	15	18µM*	1%	18µM*
Cc1cc(-c2nc3cccnc3s2)ccc1NS(=O)(=O)c1cccs1	5.8µM*	5%	8	?	?	-11%
CCCCCCOc1ccc(NC(=O)CC2C(=O)N(CC)C(=S)N2Cc2ccco2)cc1 (centres undefined)	18µM*	14%	-101*	?	?	?
Cc1ccc(O)c(C=Nc2cc(C)ccc2O)c1	?	?	2	5.2µM*	-3%	5.8µM*
CN(C)N=Nc1ccc(/C=C2\C=Cc3ccccc32)cc1	.	.	.	?	.	14µM*
Cc1ccccc1Nc1c(-c2cc(Br)ccc2F)nc2ccccn12	.	.	.	-27%	.	-25%
COc1ccc(NC(=O)CNC(c2ccccc2)c2ccccc2)cc1	0%	-7%	16	26µM*	-5%	?
SMILES	MCF10A rerep	BCR signal inh	IL1B secr inh	TDP1 cell noCPT	SW480 rereplic	DT40 TDP1 CPT
COc1ccc(CCNC(=O)CSCc2ccc([N+](=O)[O-])cc2)cc1OC	-5%	0%	-14	26µM*	-271%	26µM*
Cc1ccc(S(=O)(=O)N2C(=O)[C@@H]3Cc4ccccc4CN3C2=O)cc1	0%	2%	-14	?	21%	?
Cc1nc2ccccc2n1-c1ccccc1	1%	-4%	14	?	-5%	?
CCOc1ccc(N2C(=O)CNC2=S)cc1	?	-13%	5	2%	-2%	7%
COC(=O)C1=CN(c2cccc(OCc3ccccc3)c2)C(N)=C(C#N)C1c1cccc(F)c1 (centres undefined)	.	.	-5	23µM*	.	13µM*
COc1ccc(Cc2nc(C(=O)Nc3ccccc3)cs2)cc1	23%	-2%	-54*	?	2%	-10%
O=C(CCS(=O)(=O)c1ccc(F)cc1)Nc1nnc(-c2ccco2)o1	?	?	-20	?	18µM*	?
C[C@H]1OC(OC2C(O)[C@@H](O)C(OC3C(O)[C@@H](O)C(O)O[C@@H]3CO)O[C@@H]2CO)[C@H](O)C(O)C1N[C@H]1C=C(CO)[C@@H](O)[C@H](O)C1O (some centres undefined)	-4%	.	.	.	-6%	.
O=C(c1cnc2ccc3ccccc3c2c1)c1cc(F)ccc1O	?	-2%	28	?	3.7µM*	7.3µM*
Cc1ccsc1C(=O)NC1CCCN(Cc2ccc(Cl)cc2)C1 (centres undefined)	?	9%	i	15µM*	?	?
Cc1ccc(NC(=O)Cn2nc(-c3ccccc3)nc(Cc3ccccc3)c2=O)cc1	.	?	.	-16%	.	10%
Cc1ccc(S(=O)(=O)N2CCOCC2)cc1NC(=O)COC(=O)CCC(=O)c1ccc(F)cc1	-1%	-1%	4	5%	-3%	10%
COc1cccc(-c2cc(C(=O)NCc3ccco3)c3ccccc3n2)c1	?	0%	16	?	6%	12µM*
Cc1ccc2cc3cc(C(=O)NCCCN4CCCC4=O)oc3nc2c1	2%	?	?	-15%	-7%	-22%
COc1ccc(-c2[nH]c(-c3ccc(C(=O)O)cc3)nc2-c2ccccc2)cc1	15%	?	14	-25%	-20%	-14%
CCOC(=O)C1=C(CNCc2ccc(C)cc2)NC(=O)NC1c1ccc(OC)cc1 (centres undefined)	?	6%	15	21µM*	?	21µM*
O=C(Cn1c(-c2cccs2)cc2ccccc21)NCCCN1CCN(c2ccc(F)cc2)CC1	.	.	.	23µM*	.	23µM*
COC(=O)c1ccc(C(=O)OC)c(NC(=O)N2c3ccccc3Sc3ccccc32)c1	-2%	?	35	?	8%	?
Cc1noc(C)c1COc1ccccc1C(=O)NCCOc1ccccc1	2%	?	7	?	10%	-16%
